Assay results taken from PubChem BioAssay (NCATS).
Records with an inconclusive call do not appear. Entries that show only a call come without a potency. Calls of active or inactive are those of the source. Calls follow the shape of the dose curve; as a rule, active = well fitted inhibition curve with a large enough effect; inconclusive = small, poorly fitted or top-dose-only effect; inactive = flat fitted curve, though single readings scatter.

The compounds below were run against Calcium and integrin-binding protein 1 (Homo sapiens) (UniProt Q99828) (assay: Primary qHTS for Identification of Calcium Integrin Binding Protein 1 (CIB1) Competitor (AID 1508620;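 also: GST tagged CIB1 binding a fluorescein labelled alphaIIb integrin peptide tracer; top concentration of the series differs between compounds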)). Settings: CIB1-GST / FITC-alphaIIb peptide fluorescence polarization; series mostly up to 114 µM.
Calcium and integrin-binding protein 1 (Homo sapiens), sequence (Q99828 whole entry, looked up): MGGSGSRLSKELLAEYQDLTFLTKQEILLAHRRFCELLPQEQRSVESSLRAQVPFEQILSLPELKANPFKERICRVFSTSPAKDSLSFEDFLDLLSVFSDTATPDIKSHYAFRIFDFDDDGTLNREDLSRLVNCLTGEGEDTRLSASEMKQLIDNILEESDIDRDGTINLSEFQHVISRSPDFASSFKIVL
Procedure, shortened: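 Fluorescence polarization competition: CIB1-GST (1 uM final) preincubated with compound 15 min at room temperature, then FITC-labeled alphaIIb peptide (100 nM final) added for another 15 min. Polarization read at Ex 480/Em 540.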
With `C[C@@](O)(COc1ccc(C#N)cc1)C(=O)Nc1ccc(C#N)c(C(F)(F)F)c1` the Potency was “inactive”.
`CC(=O)OC12C(O)C(C)C3(O)C4C=C(C)C(=O)C4CC(CO)=CC3C1C2(C)C` (stereo not drawn) was tested, and the Potency was “inactive”.
`COC1CC(=O)C23C(=O)NC(CC(C)C)C2C(C)=C(C)C(OO)C3/C=C(\C)CCC(O)C1O` (stereo not drawn) was tested, and the Potency was “inactive”.
For `CN1[C@@H]2CC[C@H]1CC(OC(=O)C1C=Nc3ccccc31)C2` (stereo partly drawn), the Potency was “inactive”.
In the case of `CN1C(=O)c2ccccc2NC(=O)C1Cc1ccccc1` (stereo not drawn), the Potency is reported as “inactive”.
In the case of `C=C[C@H]1CN2CC[C@H]1C[C@@H]2[C@@H](O)c1ccnc2ccccc12`, the Potency is reported as “inactive”.
For `CN1C(=O)c2ccccc2NC(=O)[C@]12O[C@@H]2c1ccccc1`, the Potency was “inactive”.
`C/C=C(\C)C(=O)OC1CC2C(C)(C)OC(=O)CC(OC(C)=O)C2(C)C2CC(OC(=O)C(C)C)C3(C)C(c4ccoc4)CC4OC43C12C` (stereo not drawn) was tested, and the Potency was “inactive”.
